Drawing on ChEMBL document CHEMBL4513216, “Probing the Open Global Health Chemical Diversity Library for Multistage-Active Starting Points for Next-Generation Antimalarials” (ACS Infect Dis, 2020), this text covers INHIBITION for 54 compounds.

Screen size: about 69,000 compounds; about 8,600 (12%) showed an effect of 50% or more. The list comes from a sample in which strong results are over-represented; it also holds similar structures and randomly drawn compounds.

This assay relates to Plasmodium berghei. Description: Screen against P. berghei liver stage (PbLuc), transformed with Luciferase, at 10uM. Format: functional, HepG2. As to conditions: tested at 10 uM.
In the case of `Cc1cc(C(=O)N2CC[C@@H]3CN(S(C)(=O)=O)CCO[C@@H]3C2)c(C)o1`, the INHIBITION was determined as 37%.

Turning to `COCCN(C)C[C@@H]1CCC[C@@H]2CN(c3ncccn3)C[C@@H]21`, the INHIBITION was 26%.

Consider `Cc1ccccc1S(=O)(=O)N(C)[C@@H]1CC[C@@H](n2ccnc2C)[C@@H]1O`, for which the INHIBITION came to 38.15%.

`Cn1c(N)c2c(=O)n(C)c(-c3ccc(Cl)cc3)cc2c(C#N)c1=O`: the INHIBITION was found to be -26.3%.

With `O=c1cc(CN2C[C@@H]3CC[C@H]2CN(Cc2ccccc2)C3)[nH]c(=O)[nH]1`, the INHIBITION is 34%.

`COCCCNC(=O)c1cc(C(C)C)nc(N2CCCC2)n1`: the INHIBITION turned out to be -23.8%.

As to `Cc1nc(CNC(=O)N(C)Cc2cnn(C)c2)cs1`, the INHIBITION is on record as 15.05%.

In the case of `COc1cccc(CN(C)C(=O)CSc2ccc3c(c2)OCCO3)c1`, the INHIBITION is -45.8%.

For the compound `OC1(CNCCSCc2ccccc2)CCCNC1` (centres undefined), the INHIBITION came to 55.4%.

In the case of `COC1COC2(CCN(C(=O)c3cnc(C)cn3)CC2)C1` (centres undefined), the INHIBITION stood at -21.7%.

Consider `Cc1nc(NCc2ccc(F)cc2)cc(C(=O)N2CCOCC2)n1`, for which the INHIBITION was -10.1%.

As to `O=C(O)c1ccnc(-c2ccnc(NCCc3nc4c(s3)CCC4)n2)c1`, the INHIBITION was 30.9%.

With `Cc1ccnn1CCC(=O)N1CCCC1c1cc2cccnc2[nH]1` (centres undefined), the INHIBITION stood at 6.26%.

On to `COc1ccc(Cl)cc1C(=O)N1C[C@H](C(C)C)[C@@H](N)C1`, for which the INHIBITION is -0.55%.

For `c1ccc(CN2CCC(NCCSc3ncn[nH]3)C2)cc1` (centres undefined), the INHIBITION is on record as 42.3%.

As for `Cc1ccc(C(=O)NC2CCN(Cc3nc(CC(C)C)no3)CC2)s1`, the INHIBITION amounted to 18.6%.

`COc1ccc(CN2C[C@@H]3CN(C(=O)[C@H]4CCCO4)C[C@@H]3C2=O)cc1`: the INHIBITION is on record as -43%.

In the case of `COc1ccc(OC)c(C2CCN(C(=O)C3CCN(C(C)C)CC3)C2)c1` (centres undefined), the INHIBITION is 53.3%.

Take `CN(C)S(=O)(=O)N1CC[C@]2(O)CCN(c3cc(C#N)ccn3)C[C@@H]2C1`: the INHIBITION was 36.5%.

Regarding `Cc1ccnc(C2CCN(C(=O)CCn3ncc4ccccc43)C2)n1` (centres undefined), the INHIBITION amounted to 5.11%.

On to `Cc1nn2c(N3CCC(O)C3)cc(-c3ccccc3)nc2c1C` (centres undefined), for which the INHIBITION is reported as 38.5%.

For `CCC(C)NS(=O)(=O)c1ccc(C=Cc2onc(C)c2NC(C)=O)cc1` (centres undefined), the INHIBITION is recorded as -9.55%.

Regarding `CCn1cc(CN2CCCN(C(=O)c3ccc(C)nc3)CC2)cn1`, the INHIBITION is -47.6%.

In the case of `Cc1ccc(CN2CC[C@@H]3OCCN(S(C)(=O)=O)[C@H]3CC2)s1`, the INHIBITION turned out to be 34.5%.

As for `COc1ccc(C(=O)C2CCCN(c3cc(N)ncn3)C2)c(C)c1` (centres undefined), the INHIBITION is 60.1%.

In the case of `O=C(c1cscn1)N1CCC(O)(Cn2ccc3ccncc32)CC1`, the INHIBITION is listed as 17.1%.

As for `Cc1ccc(CN2CC[C@@H]3OCCN(Cc4ccncc4)[C@H]3CC2)s1`, the INHIBITION is recorded as 58.3%.

In the case of `CNc1ncc(CN(C)C(=O)c2cccc(-n3cnnc3)c2)cn1`, the INHIBITION turned out to be 28.5%.

For `COc1cc(N2CCC3(CC2)CCN(c2cccnc2)C3=O)ncn1`, the INHIBITION turned out to be 68.4%.

`CCc1noc(CN(CCS(C)(=O)=O)C(C)(C)C)n1`: the INHIBITION is given as -37.1%.

Consider `Cc1ccc(N2C[C@H](C(=O)NCC3CC3)[C@@H]3CCO[C@@H]3C2)nn1`, for which the INHIBITION was 42.7%.

With `O=S(=O)(c1ccccc1F)N1CCCC(c2nccs2)C1` (centres undefined), the INHIBITION is 61.7%.

Regarding `Cc1cc(C)nc(N2CC=C[C@H]2C(=O)NCc2ccc3c(c2)OCO3)n1`, the INHIBITION is on record as 25.8%.

On to `c1cnc(N2CCC3(CCCN(CC4CCCCC4)C3)C2)cn1` (centres undefined), for which the INHIBITION is reported as 63%.

`Cc1n[nH]c(CN2CCN(c3ncnc4scc(C)c34)CC2)c1Cl`: the INHIBITION was found to be 68.2%.

`Cc1nc(N)cc(NCc2csc(N(C)C)n2)n1`: the INHIBITION is reported as -84.1%.

Turning to `C[C@@H]1CN(C2CCN(c3ccccc3)CC2)CC[C@@]1(O)C1CCOCC1`, the INHIBITION is given as -2.61%.

Turning to `Cc1nc(-c2ccncc2)ncc1C(C)NC(=O)C1=NN(C)C(=O)CC1` (centres undefined), the INHIBITION is reported as -9.29%.

Turning to `CN(C)C(=O)CN1CCC2(CC1)COc1ccccc1S(=O)(=O)N(C)C2`, the INHIBITION was determined as 17.4%.

As for `CN(Cc1ccc(N2CCCCC2)cc1)Cc1noc(C(C)(C)C)n1`, the INHIBITION was found to be 78.5%.

Consider `CC(C)N1CCc2onc(Cn3cccc3)c2C1`, for which the INHIBITION was 4.02%.

With `Cc1ccc(OCC(O)CN(C)CC(=O)Nc2cc(C)on2)c(C)c1` (centres undefined), the INHIBITION is listed as 77.9%.

`CC(C)(C)c1cnc(CN2CCC[C@H]2CO)o1`: the INHIBITION was 34.1%.

Consider `O=C1CCC2(CCN(Cc3nccs3)CC2)CN1CCCO`, for which the INHIBITION is listed as -47.8%.

As to `COc1ccc(OC)c(C2CCN(c3ccc4cc[nH]c4n3)C2)c1` (centres undefined), the INHIBITION came out at 79.2%.

As to `O=C(c1cccc(OCc2cscn2)c1)N1CCOCC1`, the INHIBITION was 45.75%.

Consider `Cc1ccc(Cn2nc(C)c3c(C(=O)O)c(Cl)c(C)nc32)cc1`, for which the INHIBITION worked out at 3.52%.

In the case of `c1cncc(-c2noc(CNC3CCc4ncnn4C3)n2)c1` (centres undefined), the INHIBITION is given as 29.4%.

With `COCCCS(=O)(=O)N(Cc1cccc(C)c1)Cc1ccccn1`, the INHIBITION is recorded as 4.13%.

Turning to `COCCN1CCC(Nc2ccc(C#N)cc2F)CC1`, the INHIBITION came out at 21.7%.

Take `COCC1CC2(CCN(CC3CC3)CC2)CN1c1ncccn1` (centres undefined): the INHIBITION is listed as 18.2%.

As for `COc1cc(C(=O)N(CCC#N)Cc2ccccn2)ccc1C`, the INHIBITION is given as 29.4%.

Turning to `O=C([C@@H]1CSCN1)N1CCC2(CC1)CNCc1ccccc12`, the INHIBITION worked out at 27.5%.

Turning to `CN1CC(=O)N(c2cccnc2)CC12CCN(C(=O)C1CCCCC1)C2` (centres undefined), the INHIBITION was determined as 31.2%.
